The record followed here is PubChem BioAssay AID720489 (Milwaukee Institute for Drug Discovery, 2013).

SMILES strings stand for the structures. Some of the results follow. A number with no mark means an inactive call. The source made the active and inactive calls.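 Rule for the calls: active = fluorescence interference ratio at or below 0.8 quencher or at or above a set limitenhancer; inactive = the rest.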

The experiment is described as follows: Cy5-DNA-NS3h complex fluorescence interference, confirmation, artefact control for HCV NS3 helicase inhibitor project, biochemical, ChemBridge library (AID 720489). As to conditions: Cy5-dT15 DNA/NS3h fluorescence interference counterscreen; at 100 µM.

Turning to `Cc1ccc(C(=O)C[n+]2cc(-c3ccccc3)n3c2CCCCC3)cc1`, the fluorescence interference ratio is 1.02.

On to `COc1ccc(C(=O)Oc2ccc3oc(=O)cc(C)c3c2)cc1OC`, for which the fluorescence interference ratio was 0.772 (active).

Turning to `O=C1NC(=O)C(=Cc2cc([N+](=O)[O-])cc(Br)c2O)C(=O)N1`, the fluorescence interference ratio is 0.747 (active).

For `CCN(CC)c1ccc(NC(=O)/C(=C\c2ccccc2)NC(C)=O)cc1`, the fluorescence interference ratio is 1.09.

Turning to `N#Cc1c(N)nc2sc(C(=O)Nc3ccccc3)c(N)c2c1-c1ccco1`, the fluorescence interference ratio is 0.783 (active).

For `Cc1ccc(C(=O)NCCNc2ccc([N+](=O)[O-])cc2)cc1`, the fluorescence interference ratio is 0.955.

For `COc1cc(/C(O)=C(\C#N)c2nc3ccccc3n2C)cc(OC)c1OC`, the fluorescence interference ratio is 0.722 (active).

Regarding `O=C(NC(=S)Nc1ccc(-c2nc3cc(Cl)ccc3o2)cc1)c1ccco1`, the fluorescence interference ratio is 1.01.

Consider `CCN(CC)c1ccc(C=C2C(=O)N(C)C(=O)N(C)C2=O)c(O)c1`, for which the fluorescence interference ratio is 1.

As for `CC(C)(C)N1C(=O)NC(=O)C(=Cc2cccs2)C1=O`, the fluorescence interference ratio is 0.788 (active).

For `CCOc1ccc(C=C2C(=O)NC(=O)NC2=O)cc1Cl`, the fluorescence interference ratio was 0.902.

As for `C=CCN1C(=O)/C(=C\c2cc(OC)c(O)c([N+](=O)[O-])c2)C(=O)NC1=S`, the fluorescence interference ratio was 0.746 (active).

For the compound `O=c1c2c(nc3cc(-c4cccc(F)c4)[nH]n13)CCS2`, the fluorescence interference ratio was 0.718 (active).

As for `COc1ccc(N2C(=O)C=CC2=O)c([N+](=O)[O-])c1`, the fluorescence interference ratio is 0.746 (active).

For the compound `COc1cc(C=C2C(=O)NC(=O)NC2=O)ccc1OCCOc1ccc([N+](=O)[O-])cc1`, the fluorescence interference ratio was 0.667 (active).
